Source: PubChem
The list is not random: actives were taken first. Their share in the collection is about 2.4%.
PGE2 EP2 inh = EP2 receptor (human) inhibition; inhibition, % at 25 µM; AID 1422; P43116; C6 glioma cells expressing human EP2, cAMP TR-FRET; cells stimulated with saturating PGE2; 260,000 tested, 0.52% active;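 active = percent inhibition above 40 after rounding to a whole number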;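 also: rat C6 glioma host cells with rolipram phosphodiesterase inhibitor present; the protocol text gives 20 µM as final concentration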
INS promoter inh = TRM-6 insulin promoter activity inhibition. TRM-6 cells (human fetal islet line), insulin promoter-eGFP reporter, imaging; reporter expression induced with tamoxifen. inhibition, % at 2 µM. 130,000 tested, 0.9% active;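 active = inhibition above the mean plus 3 SD, with well images judged a real hit on visual review, cut at about 60% in these data, passing the limit was not always enough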
S1P4 ag = activates the human S1P4 receptor. AID 1509. S1P4-expressing cell line, agonist reporter assay. activation, % at 4.98 µM. 220,000 tested, 0.35% active. O95977; in the data active = activation above about 11%;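 also: 0% = DMSO vehicle and 100% = reference agonist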
S1P4 antag = antagonists of human S1P4 receptor; O95977; S1P4-expressing cells, antagonist mode, reporter read-out; inhibition, % at 4.98 µM; 220,000 tested, 0.26% active; AID 1510; in the data active = inhibition above about 29%;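 also: 0% = wells stimulated with agonist and 100% = vehicle wells without agonist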
EP2 mod = modulators of human EP2 prostaglandin E2 receptor | P43116 | EP2-expressing cells, cAMP HTRF FRET, PGE2 co-stimulation | induction, % at 25 µM | 260,000 tested, 0.83% active;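 active = compounds whose cAMP rise, as percent of the full-agonist control response, exceeds 60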;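 also: rat C6 glioma line stably carrying human EP2 under a CMV promoter; the protocol text gives 20 µM as final concentration; 100% = response of wells given 1 µM PGE2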
S1P3 antag = blocks the human S1P3 receptor; CHO S1P3 NFAT-BLA reporter, FRET fluorescence, antagonist mode; 170,000 tested, 0.27% active; inhibition, % at 4.98 µM;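 active = inhibition above the plate cutoff, the mean inhibition of test wells on that plate plus 3 SD, cut at about 28% in these data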;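 also: cells challenged with S1P at its EC80 of 0.8 µM; blue over green emission ratio from cleaved BLA substrate after 4 h stimulation; 0% = S1P-stimulated wells and 100% = unstimulated DMSO-only wells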
Target sequence (Q99500 whole entry, looked up): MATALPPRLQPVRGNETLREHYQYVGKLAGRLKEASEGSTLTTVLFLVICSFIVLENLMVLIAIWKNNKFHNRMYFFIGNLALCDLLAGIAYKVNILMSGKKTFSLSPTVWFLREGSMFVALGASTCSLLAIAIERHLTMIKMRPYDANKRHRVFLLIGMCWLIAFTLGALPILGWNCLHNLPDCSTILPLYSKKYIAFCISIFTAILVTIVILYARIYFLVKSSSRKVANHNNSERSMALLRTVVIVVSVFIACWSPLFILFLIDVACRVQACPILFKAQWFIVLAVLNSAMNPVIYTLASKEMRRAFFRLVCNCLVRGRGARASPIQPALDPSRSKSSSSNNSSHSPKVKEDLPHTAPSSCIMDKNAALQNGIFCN
Active calls of the source: *; . = no result given.

SMILES	PGE2 EP2 inh	INS promoter inh	S1P4 ag	S1P4 antag	EP2 mod	S1P3 antag
O=C1NC(=O)N(Cc2ccccc2Cl)C(=O)/C1=C/c1cccs1	33	35	0	-14	-83	-16
CCCOc1ccccc1CN1C2CCC1CC(O)(c1nccn1C)C2 (stereo not given)	4	.	.	.	-3	.
O=C1NC(=O)N(Cc2ccc(F)cc2)C(=O)/C1=C/c1cccs1	93*	30	0	0	-65	-1
COc1cccc(C2(O)CCNCC2)c1	10	.	.	.	-6	.
C=C(C)c1ccccc1 (tested in a mixture with another compound)	55*	.	.	.	10	.
C[C@H]1CC[C@@H]2[C@@H](C)[C@H]3[C@H](C[C@H]4[C@@H]5CC=C6C[C@@H](O[C@@H]7O[C@H](CO)[C@H](O)[C@H](O[C@@H]8O[C@H](CO)[C@@H](O)[C@H](O)[C@H]8O)[C@H]7O[C@@H]7O[C@@H](C)[C@H](O)[C@@H](O)[C@H]7O)CC[C@]6(C)[C@H]5CC[C@]34C)N2C1	88*	9	-5	0	-72	-8
C=Cn1ncc(CN(CCc2ccccc2)Cc2cccs2)c1C	3	.	.	.	60	.
Cc1ccccc1N1C(=O)NC(=O)/C(=C\c2cnn(-c3ccccc3)c2)C1=O	51*	-25	0	4	-57	-22
COc1ccc(CC2C(=O)N(c3ccccc3)C(=O)N(c3ccccc3)C2=O)c(OC)c1	8	28	2	-19	-9	.
COc1ccc(CC(=O)N2CCN(Cc3ccco3)C[C@H]2C)cc1OC	.	.	.	.	-47	.
C=C(c1ccccc1)P(=O)(O)O	8	50	1	1	12	-1
Cc1cccc(C2=NCC(=O)Nc3sc4c(c32)CCCC4)c1	5	.	.	.	9	.
CN1C[C@@H](C(=O)N[C@@]2(C)O[C@@]3(O)[C@H]4CCCN4C(=O)[C@@H](Cc4ccccc4)N3C2=O)C=C2c3cccc4[nH]cc(c34)C[C@@H]21	66*	.	.	.	3	.
Nc1ccc(S(=O)(=O)c2ccc(NCN3C(=O)NC(=O)C(=O)C3=O)cc2)cc1	44*	.	.	.	14	.
C[C@]12CCC3C(CC[C@H]4C[C@@H](O)CC[C@]34C)C1CCC2=O (stereo not given in full)	42*	.	.	.	-37	.
C=CCN1C(=O)NC(=O)/C(=C/C=C/c2ccccc2)C1=O	129*	.	1	6	-67	-4
COc1ccc(CN2C3CCC2CC(O)(c2ccccc2F)C3)cc1OC(C)C (stereo not given)	6	.	.	.	-13	.
C[C@]12CC[C@@H]3[C@H](CCC4=CC(=O)CC[C@]43C)[C@]1(O)CC[C@@]2(O)C(=O)CO	55*	.	.	.	-3	.
COc1ccc2c(c[n+](C)c3c4cc5c(cc4ccc23)OCO5)c1OC	118*	.	.	.	-26	.
COC(=O)C1C=C2c3cccc4[nH]cc(c34)CC2N(C)C1 (stereo not given)	8	.	0	-3	-8	-7
COC(=O)c1c(C)ccc2c(O)c3c(cc12)C(=O)c1c2c(cc(O)c1C3=O)[C@@]1(C)O[C@@](C)(O2)[C@@H](O)[C@H](N(C)C)[C@H]1O	42*	.	.	.	12	.
O=C(c1cc2cc3ccc(Cl)cc3nc2o1)N1CCC2(CC1)OCCO2	23	84*	1	-7	4	4
Cc1ccc(N2C(=O)NC(=O)/C(=C\C=C\c3ccco3)C2=O)cc1	26	.	1	8	-29	-4
COc1ccc(C2(O)CC3CCC(C2)N3Cc2cnc(SC)nc2)cc1 (stereo not given)	4	.	.	.	-68	.
Cn1ccnc1C1(O)CC2CCC(C1)N2CC(=O)Nc1ccc2c(c1)OCO2 (stereo not given)	.	.	.	.	-27	.
SMILES	PGE2 EP2 inh	INS promoter inh	S1P4 ag	S1P4 antag	EP2 mod	S1P3 antag
CCOc1ccc(CN2CCNCC2)cc1	3	.	.	.	-13	.
Cc1cccc(N2C(=O)NC(=O)/C(=C\C=C\c3ccco3)C2=O)c1	44*	.	2	-3	-109	-7
COc1ccc2c(c1OC)C(=O)O[C@H]2[C@H]1c2cc3c(cc2CCN1C)OCO3	11	.	.	.	-27	.
CN(C)CCN(Cc1ccccc1F)C(=O)Cc1cn2ccsc2n1	5	.	.	.	4	.
C[C@@H]1CC[C@@]2(OC1)OC1C(O)C3C4CC[C@H]5C[C@H](O[C@@H]6O[C@H](CO)[C@H](O[C@@H]7O[C@H](CO)[C@@H](O)[C@H](O[C@@H]8OC[C@@H](O)[C@H](O)[C@H]8O)[C@H]7O[C@@H]7O[C@H](CO)[C@H](O)[C@H](O[C@@H]8O[C@H](CO)[C@@H](O)[C@H](O)[C@H]8O)[C@H]7O)[C@H](O)[C@H]6O)[C@H](O)C[C@]5(C)C4CC[C@]3(C)C1[C@@H]2C (stereo not given in full)	116*	.	.	.	-38	.
O=C1NC(=O)N(c2ccccc2)C(=O)/C1=C/C=C/c1ccco1	47*	.	2	-1	-102	-2
CC1(C)CC2(CCCN(CCC(N)=O)C2)CCO1 (stereo not given)	14	.	.	.	10	.
CCCn1nc(CC(=O)N2CCCCC2CN2CCCCC2)c2ccccc2c1=O (stereo not given)	5	.	.	.	-8	.
COC(=O)CC1=C(C(=O)OC)C2(C(=O)Nc3ccc(F)cc32)C(C#N)=C(N)O1 (stereo not given)	14	.	.	.	23	.
O=C1NC(=O)N(Cc2ccccc2)C(=O)/C1=C\C=C\c1ccco1	63*	.	0	-20	-65	-16
CC(C)[C@H]1CN(Cc2ccco2)CCN1C(=O)Cc1ccc(-n2cnnn2)cc1	.	.	.	.	-30	.
CO[C@@H]([CH2][Hg][n]1cnc2c1c(=O)n(C)c(=O)n2C)CN1C(=O)c2ccccc2S1(=O)=O	49*	.	.	.	30	.
Cc1nc2c(=O)n(C)c(=O)nc-2n(C)n1	34	-155	2	97*	-164	.
COc1cccc2c1C(=O)c1c(O)c3c(c(O)c1C2=O)C[C@](O)(/C(C)=N/O)C[C@@H]3O[C@@H]1C[C@H](N)[C@@H](O)[C@H](C)O1	46*	.	.	.	8	.
COC(=O)c1cn(Cc2ccc(C#N)cc2)c2ccccc12	12	.	.	.	49	.
CCCC/C(C)=C/[C@@H](NP(=O)(c1ccccc1)c1ccccc1)c1ccccc1	8	-18	0	11	64*	-5
CCn1nc(-c2ccccc2)nc2c(=O)n(C)c(=O)nc1-2	43*	.	2	11	-88	103*
CN1/C(=C\C=C\C2=[N+](C)c3ccc4ccccc4c3C2(C)C)C(C)(C)c2ccccc21	114*	-151	3	-19	-46	.
O=C(CN1C2CCC1CC(O)(c1ccccc1F)C2)NC1CCS(=O)(=O)C1 (stereo not given)	7	.	.	.	7	.
COc1ccc(CC2C(=O)NC(=O)N(c3ccccc3)C2=O)c(OC)c1 (stereo not given)	17	.	-1	-3	4	74*
CN1CCC(NCCO)CC1	9	.	.	.	-45	.
CCCCCP(=O)(O)c1ccccc1	6	3	-1	-3	22	-4
